Experimental data reported in PubChem BioAssay (NCI).
Compounds without any hit were thinned out: in the full panel of roughly 79,000, 15% have a hit. Calls of active or inactive are those of the source. No stated cut-off is given here; in the data, active means growth inhibition above about 70%; inactive means the rest.

What was measured:
[1] = NCI Yeast Anticancer Drug Screen. Data for the rad50 strain (AID 155);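 further: 0% = growth of vehicle-only cultures of the same strain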; details: S. cerevisiae rad50 strain growth inhibition, active compounds read high
Summary of the method: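 Readout: growth inhibition relative to vehicle-treated cultures. Compound exposure was carried out in a genetically defined yeast strain deficient in DNA damage repair.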

[2] = NCI Yeast Anticancer Drug Screen. Data for the mec2-1 strain (AID 157); details: S. cerevisiae mec2-1 strain, active compounds read high
Summary of the method: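 Yeast mec2-1 mutant treated with compound. Readout: growth inhibition vs vehicle controls.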

[3] = NCI Yeast Anticancer Drug Screen. Data for the sgs1 mgt1 strain (AID 161);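 further: 0% = growth of cultures given vehicle only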; details: S. cerevisiae sgs1 mgt1 strain, active compounds read high
Summary of the method: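 Test agents were incubated with a DNA-repair-mutant yeast strain. Growth was then read and compared against vehicle-treated controls.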

[4] = NCI Yeast Anticancer Drug Screen. Data for the cln2 rad14 strain (AID 165);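 further: 0% = growth equal to vehicle treated cultures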; details: S. cerevisiae cln2 rad14 strain, active compounds read high
Summary of the method: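 cln2 rad14 yeast strain; compound exposure; growth inhibition read vs vehicle controls.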

[5] = NCI Yeast Anticancer Drug Screen. Data for the bub3 strain (AID 167); details: S. cerevisiae bub3 mutant strain, active compounds read high
Summary of the method: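 Readout: yeast growth inhibition, expressed relative to vehicle-only wells. The test organism is a mutant strain from a panel with lesions in DNA repair or checkpoint genes.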

[6] = NCI Yeast Anticancer Drug Screen. Data for the mlh1 rad18 strain (AID 175); details: S. cerevisiae mlh1 rad18 strain growth inhibition, active compounds read high
Summary of the method: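 Yeast w/ defined DNA-repair lesions; compound exposure; growth vs vehicle controls → % inhibition.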

[7] = at 5.0 µM (retest, dose inferred, filed as 0.5)
[8] = at 50.0 µM (retest, dose inferred, filed as 5.0)

| SMILES | growth inhibition [1, 7] | growth inhibition [1, 8] | growth inhibition ([1]; at 50.0 µM) | growth inhibition [2, 7] | growth inhibition [2, 8] | growth inhibition ([2]; at 50.0 µM) | growth inhibition [3, 7] | growth inhibition [3, 8] | growth inhibition ([3]; at 50.0 µM) | growth inhibition [4, 7] | growth inhibition [4, 8] | growth inhibition ([4]; at 50.0 µM) | growth inhibition [5, 7] | growth inhibition [5, 8] | growth inhibition ([5]; at 50.0 µM) | growth inhibition [6, 7] | growth inhibition [6, 8] | growth inhibition ([6]; at 50.0 µM) |
| --- | --- | --- | --- | --- | --- | --- | --- | --- | --- | --- | --- | --- | --- | --- | --- | --- | --- | --- |
| N=C(N)Sc1ccc([N+](=O)[O-])cc1Cl | 45% (inactive) | 94% (active) | 85.2% (active) | 35% (inactive) | 96% (active) | 86.8% (active) | 56% (inactive) | 97% (active) | 90.3% (active) | 36% (inactive) | 89% (active) | 84.5% (active) | 40% (inactive) | 59% (inactive) | 86.2% (active) | 63% (inactive) | 96% (active) | 85.7% (active) |
| O=C1c2ccccc2C(=O)c2c1cc(O)c(O)c2O | 17% (inactive) | 95% (active) | 83.2% (active) | 20% (inactive) | 92% (active) | 77.5% (active) | 23% (inactive) | 95% (active) | 81.5% (active) | 2% (inactive) | 88% (active) | 59.2% (inactive) | 13% (inactive) | 91% (active) | 70.7% (active) | 35% (inactive) | 95% (active) | 82% (active) |
| CSc1c(C)n([O-])c2cc(Cl)c(Cl)cc2[n+]1=O | 20% (inactive) | 94% (active) | 79.8% (active) | 14% (inactive) | 93% (active) | 86% (active) | 24% (inactive) | 99% (active) | 85.4% (active) | 17% (inactive) | 87% (active) | 64.4% (inactive) | 24% (inactive) | 96% (active) | 79.2% (active) | 23% (inactive) | 97% (active) | 92.3% (active) |
| Nc1nnc2nc(C(C(=O)c3ccccc3Cl)c3nc4nnc(N)n4[nH]c3=O)c(=O)[nH]n12 | -2% (inactive) | -4% (inactive) | 93.8% (active) | 1% (inactive) | 0% (inactive) | 99.8% (active) | -2% (inactive) | -2% (inactive) | 41.5% (inactive) | -1% (inactive) | -2% (inactive) | 74.6% (active) | -1% (inactive) | -7% (inactive) | 99.5% (active) | 0% (inactive) | -4% (inactive) | 96.5% (active) |
| Nc1cc2[nH]c(=O)c3cc(Cl)ccc3c2cc1Cl | 83% (active) | 94% (active) | 89.8% (active) | 7% (inactive) | 79% (active) | -3.35% (inactive) | 26% (inactive) | 86% (active) | 47.6% (inactive) | 8% (inactive) | 58% (inactive) | -24.2% (inactive) | 8% (inactive) | 59% (inactive) | -5.15% (inactive) | 65% (inactive) | 95% (active) | 61.2% (inactive) |
| C/C(=N/NC(N)=S)C(CN(C)C)C(C1=C(O)c2ccccc2OC1)c1ccccc1 (stereo not given) | 8% (inactive) | 8% (inactive) | 68% (inactive) | 2% (inactive) | 2% (inactive) | 52.5% (inactive) | 4% (inactive) | 4% (inactive) | 78.3% (active) | -1% (inactive) | -1% (inactive) | 65.8% (inactive) | 12% (inactive) | 12% (inactive) | 65.2% (inactive) | 0% (inactive) | 0% (inactive) | 66.8% (inactive) |
| O=[N+]([O-])c1ccc(-c2cccc(Cl)c2)c([N+](=O)[O-])c1 | 6% (inactive) | 98% (active) | 99.3% (active) | -3% (inactive) | 99% (active) | 99% (active) | 13% (inactive) | 99% (active) | 99.2% (active) | -17% (inactive) | 98% (active) | 91% (active) | 9% (inactive) | 99% (active) | 98.8% (active) | 2% (inactive) | 98% (active) | 97.9% (active) |
| CC1CCC2(C)C(CC=C(C=O)C2(O)C=O)C12CO2 (stereo not given) | 99% (active) | 99% (active) | 93.4% (active) | 99% (active) | 99% (active) | 95.3% (active) | 99% (active) | 99% (active) | 94.5% (active) | 99% (active) | 99% (active) | 92.9% (active) | 99% (active) | 54% (inactive) | 93.8% (active) | 99% (active) | 99% (active) | 93.5% (active) |
| O=c1cc2cccccc-2cc1O | -132% (inactive) | 94% (active) | 87.2% (active) | -42% (inactive) | 95% (active) | 70% (active) | -48% (inactive) | 96% (active) | 83.5% (active) | -43% (inactive) | 89% (active) | 86% (active) | -65% (inactive) | 95% (active) | 91.5% (active) | -130% (inactive) | 95% (active) | 86.3% (active) |
| COc1ccccc1C(c1cc2c(cc1O)OCO2)N1CCOCC1 (stereo not given) | -15% (inactive) | 97% (active) | 99% (active) | -20% (inactive) | 98% (active) | 98.6% (active) | -8% (inactive) | 98% (active) | 85.3% (active) | -12% (inactive) | 51% (inactive) | 77.4% (active) | 15% (inactive) | 99% (active) | 31.9% (inactive) | 6% (inactive) | 98% (active) | 42.4% (inactive) |
| Cc1cc2c(c([N+](=O)[O-])c1C)C(=O)C(Br)=C(N)C2=O | 95% (active) | 98% (active) | 93.5% (active) | 79% (active) | 99% (active) | 97.8% (active) | 96% (active) | 17% (inactive) | 98.8% (active) | 45% (inactive) | 98% (active) | 98.3% (active) | 87% (active) | 96% (active) | 94% (active) | 93% (active) | 99% (active) | 98% (active) |
| CCCCOC(=O)C#CC(=O)OCCCC | -144% (inactive) | -114% (inactive) | 99.6% (active) | -45% (inactive) | -46% (inactive) | 99.5% (active) | -64% (inactive) | -40% (inactive) | 99.3% (active) | -58% (inactive) | -65% (inactive) | 99.2% (active) | -69% (inactive) | -71% (inactive) | 99.3% (active) | -146% (inactive) | -105% (inactive) | 99.2% (active) |
| COS(=O)c1cc(Cl)cc(Cl)c1OC(=O)CSSCC(=O)Oc1c(Cl)cc(Cl)cc1S(=O)OC (stereo not given) | 87% (active) | 99% (active) | 98.8% (active) | 85% (active) | 99% (active) | 99.3% (active) | 95% (active) | 99% (active) | 99% (active) | 60% (inactive) | 98% (active) | 99.3% (active) | 92% (active) | 98% (active) | 98.9% (active) | 84% (active) | 99% (active) | 99% (active) |
| COc1cc(O)c2c(c1)C(=O)C1=C(C2=O)[C@@H](C)OC(C)[C@H]1O (stereo not given in full) | 8% (inactive) | 96% (active) | 53.4% (inactive) | 2% (inactive) | 94% (active) | 6.2% (inactive) | 8% (inactive) | 97% (active) | -4.5% (inactive) | 1% (inactive) | 95% (active) | -22.4% (inactive) | 21% (inactive) | 97% (active) | -2.75% (inactive) | 8% (inactive) | 97% (active) | -6.25% (inactive) |
| [O-]c1c(-c2cccc3ccccc23)sc(-c2cccc3ccccc23)[n+]1-c1ccccc1 | 5% (inactive) | 92% (active) | 70.7% (active) | 10% (inactive) | 95% (active) | 55.2% (inactive) | 8% (inactive) | 92% (active) | 50.1% (inactive) | -2% (inactive) | 93% (active) | 52.6% (inactive) | -2% (inactive) | 93% (active) | 46.1% (inactive) | 5% (inactive) | 92% (active) | 78.7% (active) |
| Nc1ncnc2c1c(-c1ccccc1)cn2-c1ccc(Br)cc1 | 23% (inactive) | 38% (inactive) | 43.1% (inactive) | 16% (inactive) | 43% (inactive) | 21.7% (inactive) | 47% (inactive) | 80% (active) | 94% (active) | 13% (inactive) | 44% (inactive) | 28.1% (inactive) | 3% (inactive) | 37% (inactive) | -1.8% (inactive) | 14% (inactive) | 58% (inactive) | 58.9% (inactive) |
| Cc1ccc(S(=O)(=O)NCCSSCCNS(=O)(=O)c2ccc(C)cc2)cc1 | -4% (inactive) | 95% (active) | 93.5% (active) | -3% (inactive) | 97% (active) | 96% (active) | -2% (inactive) | 98% (active) | 96.6% (active) | -6% (inactive) | 96% (active) | 94% (active) | 1% (inactive) | 95% (active) | 94.3% (active) | 1% (inactive) | 96% (active) | 95.4% (active) |
| c1ccc([CH2][Sn]([CH2]c2ccccc2)([S]c2cccc3cccnc23)[S]c2cccc3cccnc23)cc1 | 67% (inactive) | 24% (inactive) | 94.2% (active) | 61% (inactive) | 18% (inactive) | 92.5% (active) | 65% (inactive) | 59% (inactive) | 89.6% (active) | 17% (inactive) | -5% (inactive) | 84.5% (active) | 61% (inactive) | 30% (inactive) | 93% (active) | 46% (inactive) | 16% (inactive) | 93.5% (active) |
| CN(C)c1cc2c(cc1[N+](=O)[O-])-c1ccccc1C2O (stereo not given) | 5% (inactive) | 48% (inactive) | 91.4% (active) | -1% (inactive) | 28% (inactive) | 29.9% (inactive) | 0% (inactive) | 57% (inactive) | 56.6% (inactive) | -4% (inactive) | 34% (inactive) | 41.4% (inactive) | -6% (inactive) | 60% (inactive) | 70.5% (active) | 5% (inactive) | 74% (active) | 86.6% (active) |
| Clc1ccc(C2NC(c3ccccc3)c3c(ccc4ccccc34)O2)cc1 (stereo not given) | -4% (inactive) | 26% (inactive) | 70.5% (active) | 7% (inactive) | 19% (inactive) | 66.2% (inactive) | 2% (inactive) | 39% (inactive) | 27.1% (inactive) | 1% (inactive) | 15% (inactive) | 81.2% (active) | 3% (inactive) | 7% (inactive) | 58.6% (inactive) | 27% (inactive) | 53% (inactive) | 77.7% (active) |
